The results in this text go back to the supplement of paper PMC10477191.

± gives the standard deviation of the averaged measurements.

The test concerns Drosophila virilis antennal basiconic sensillum AB3. Description: odor-evoked OSN spike response (post minus pre-stimulus); higher = stronger neuronal excitation. To be noted: odor dilution: 10^-4. As to the method:
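Single sensillum recordings from antennal basiconic sensilla of D. virilis. A 500 ms pulse of odorant (10^-4 in mineral oil or DMSO) was delivered; the response is the change in spike frequency between the 1 s pre- and post-stimulus windows (spikes/s).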
As for `CC(C)=O` [acetone], the “odor-evoked OSN spike response” value is 92.2 ± 20 spikes/s.
